By Inhibition is commonly meant the change of the read-out against control, counted positive when it falls.

Potency and affinity values are given separately.

One experiment relates to Staphylococcus aureus. The note with it: Concentration 32 ug.mL-1;; ASSAY_TEST Inhibition of Bacterial Growth; detection method Absorption (OD600); MEDIA CAMHB; plate type 384well; NBS; CORNING #3640; time 18 hr.
The subject of another experiment is Escherichia coli. The note with it: Concentration 32 ug.mL-1;; ASSAY_TEST Inhibition of Bacterial Growth; detection method Absorption (OD600); MEDIA CAMHB; plate type 384well; NBS; CORNING #3640; time 18 hr.

As to `CC(C)Sc1ccc2nn(CC(=O)Nc3ccc(F)cc3Cl)c(=O)n2n1`, the Inhibition with Staphylococcus aureus is reported as -4.06%; with Escherichia coli, -3%.

For `CC(C)c1ccc(Cn2c(=O)c3sccc3n3c(SCc4cccc(C(F)(F)F)c4)nnc23)cc1`, the Inhibition in the experiment on Staphylococcus aureus worked out at 11.56%; in the experiment on Escherichia coli, 1.07%.

With `N#Cc1cccc(NC(=O)Cn2nc3c(Oc4ccccc4)nccn3c2=O)c1`, the Inhibition is 10.16% in the experiment with Staphylococcus aureus and -2.65% with Escherichia coli.

For `COc1ccccc1-n1ccn2c(SCC(=O)Nc3ccc(F)cc3F)nnc2c1=O`, the Inhibition was -4.28% in the experiment with Staphylococcus aureus and 0.2% in the experiment on Escherichia coli.

Turning to `CCOc1ccc(N(Cc2ccc(F)cc2)S(=O)(=O)c2ccc3nncn3c2)cc1`, the Inhibition in the experiment on Staphylococcus aureus was -10.69%; in the experiment with Escherichia coli, -16.83%.

As for `CC1CC(C)CN(c2nccn3c(=O)n(CC(=O)NCc4ccccc4Cl)nc23)C1` (centres undefined), the Inhibition with Staphylococcus aureus was determined as 3.32%; in the experiment on Escherichia coli, 2.48%.

As to `Cc1cccc(Cn2nc3n(CCc4ccccc4)c(=O)c4sccc4n3c2=O)c1`, the figures for the Inhibition in the experiment on Staphylococcus aureus and with Escherichia coli were -3.57% and -0.08%, respectively.

For `Cc1cccc(N(Cc2ccccc2F)S(=O)(=O)c2ccc3nncn3c2)c1`, the Inhibition with Staphylococcus aureus is listed as -3.86%; with Escherichia coli, -5.15%.

As to `Cc1cc2nn(CC(=O)NCc3ccco3)c(=O)n2c(Nc2ccc(C)c(F)c2)n1`, the Inhibition with Staphylococcus aureus is reported as 0.2%; with Escherichia coli, -8.01%.

For the compound `Cc1ccc(-c2cc3c4nnc(CCC(=O)N5CCC(Cc6ccccc6)CC5)n4ccn3n2)cc1C`, the results for the Inhibition with Staphylococcus aureus and in the experiment with Escherichia coli were 10.73% and 2.4%, respectively.

With `COc1ccc(NC(=O)c2ccc3nn(CC(=O)Nc4cccc(SC)c4)c(=O)n3c2)cc1`, the Inhibition in the experiment with Staphylococcus aureus is -4.7%; in the experiment on Escherichia coli, -9.26%.

As for `O=c1c2nnc(SCc3cccc(F)c3)n2ccn1-c1ccc(Br)cc1`, the Inhibition is recorded as 15.11% in the experiment with Staphylococcus aureus and -3.12% with Escherichia coli.

Source of the values: ChEMBL document CHEMBL4513146, “CO-ADD screening of Karazin Kharkiv National University (Ukraine) compounds”.
